Test [1] in a line: qHTS to identify inhibitors of the type 1 interferon - major histocompatibility complex class I in skeletal muscle: primary screen against the NCATS Pharmaceutical Collection (AID 1347407).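 Also: luminescence of HiBiT knocked into endogenous HLA-B as interferon-induced MHC class I level.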 In a few lines:
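A qHTS format is used: 8-point, 1:5 compound series with 46 uM top final concentration, applied alongside 4 ng/ml IFN-beta to HLA-B*08:01-HiBiT knock-in myoblasts. Luminescence is measured after 24 h treatment.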
(In qHTS, concentration-response curves come from the screen itself.)

The nature of test [2]: qHTS to identify inhibitors of the type 1 interferon - major histocompatibility complex class I in skeletal muscle: primary screen against the NCATS Mechanism Interrogation Plate v5.0 (MIPE) Libary (AID 1347411). Also: nearly all actives have a fitted effect of over 65% in size. In outline:
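Luminescence from CRISPR HiBit-tagged endogenous HLA-B in human myoblasts reported MHC class I level after 24 h of IFN-beta (4 ng/ml) plus compound. Compounds ran as 11-point 1:3 series, top 46 uM final.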

Test [3] addresses Protein phosphatase 1D (Homo sapiens) (UniProt O15297). The experiment in a line: RapidFire Mass Spectrometry qHTS Assay for Modulators of WT P53-Induced Phosphatase 1 (WIP1) (AID 1347424).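 Also: amount of dephosphorylated VEPPL-S-QETFS peptide product formed by WIP1; series mostly up to about 63 µM.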 In outline:
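Mass-spectrometric measurement of dephosphorylated peptide after a 5 min room-temperature reaction of 10 nM WIP1 with 2 uM phosphopeptide, following 1 h compound preincubation in 30 mM MgCl2 buffer.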

The target is the same in test [4]. The test can be described thus: Rhodamine-PBP qHTS Assay for Modulators of WT P53-Induced Phosphatase 1 (WIP1) (AID 1347425). In a few lines:
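WIP1 (5 nM final) was preincubated with compound for 1 hour at room temperature. It then dephosphorylated 10 uM VEPPL-pS-QETFS peptide in Tris-HCl pH 7.5 with 30 mM MgCl2. Released Pi was detected by 10 uM Rh-PBP fluorescence (ex 525/em 598 nm) read at 1-min intervals for 11 min, as delta f1 - f0.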

The nature of test [5]: Primary qHTS for inhibitors of SARS-S pseudo-typed particle cell entry (AID 1479145; calls by dose curve; also: nearly all actives have a fitted effect of over 45% in size; also: potency is read from the fitted curve at half-maximal effect).
Test [6] in a line: qHTS to identify inhibitors of the type 1 interferon - major histocompatibility complex class I in skeletal muscle: primary screen against the NCATS LOPAC collection (AID 1347405).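 Also: lytic HiBiT luminescence reporting HLA-B protein level.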 In outline:
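After 24 h at 37 C with compounds (7-point, 1:4.3 dilutions, 46 uM top final) plus 4 ng/ml IFN-beta, luminescence from lytic HiBiT detection was measured. HLA-B*08:01 in C25cl48 myoblasts carried an endogenous C-terminal HiBiT tag; medium lacked dexamethasone.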

Test [7] can be described thus: qHTS for inhibitors of adenylyl cyclases using a fission yeast platform: a pilot screen against the NCATS LOPAC library (AID 1347410). In a few lines: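 Inhibition of GNAS-stimulated AC9 activity in S. pombe was inferred from derepression of a PKA-repressed fbp1-GFP reporter, measured as cytometric fluorescence after 18 h at 30C with compounds at up to 57 µM.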
The nature of test [8]: Validation qHTS assay for inhibitors of Activation Induced Cytidine Deaminase (AID): UDG Counterscreen signal (AID 1347427). In a few lines: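 Fluorescence at 560 nm excitation, 665 nm emission reports UDG signal after 250 mM NaOH (2x) addition and 30 min. Enzymes (AID 1 uM, UDG 2 U/mL, at 4/3x) preincubated 10 min with compound, then 4 h with 4x 250 nM DJC20/DJC23 substrate at room temperature.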

The target in test [9] is Single-stranded DNA cytosine deaminase (Homo sapiens) (UniProt Q9GZX7). The experiment in a line: Validation qHTS assay for inhibitors of Activation Induced Cytidine Deaminase (AID): AID signal (AID 1347429). In a few lines: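 Compounds (final up to 114 uM) preincubated with AID plus UDG; 250 nM DJC20/DJC23 substrate mix (4x stock) added, 4 hr at room temperature, then NaOH, 30 min. Read 1 fluorescence at 540 nm excitation, 590 nm emission.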

Test [10] is described as follows: qHTS for inhibitors of Rabies Virus screened against the NCATS CANVASS Library (AID 1347402; calls by dose curve; also: series mostly up to about 46 µM).

Values without a mark were called inactive. Results filed as inconclusive are left out. Activity calls are given as the source filed them. Unless noted, calls follow the shape of the dose curve; as a rule, active = well fitted curve in the direction sought with a large enough effect; inconclusive = small, poorly fitted or top-dose-only effect, or another doubt; inactive = no such curve, though single readings can be large; an effect the other way counts as inactive or inconclusive.

Single-stranded DNA cytosine deaminase (Homo sapiens), sequence (Q9GZX7 whole entry, looked up): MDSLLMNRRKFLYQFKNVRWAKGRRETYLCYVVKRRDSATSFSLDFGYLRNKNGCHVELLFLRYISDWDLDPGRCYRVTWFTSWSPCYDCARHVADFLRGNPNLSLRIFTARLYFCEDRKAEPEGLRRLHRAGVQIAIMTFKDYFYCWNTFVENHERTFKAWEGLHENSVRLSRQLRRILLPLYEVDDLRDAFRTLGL
Protein phosphatase 1D (Homo sapiens), sequence (O15297 whole entry, looked up): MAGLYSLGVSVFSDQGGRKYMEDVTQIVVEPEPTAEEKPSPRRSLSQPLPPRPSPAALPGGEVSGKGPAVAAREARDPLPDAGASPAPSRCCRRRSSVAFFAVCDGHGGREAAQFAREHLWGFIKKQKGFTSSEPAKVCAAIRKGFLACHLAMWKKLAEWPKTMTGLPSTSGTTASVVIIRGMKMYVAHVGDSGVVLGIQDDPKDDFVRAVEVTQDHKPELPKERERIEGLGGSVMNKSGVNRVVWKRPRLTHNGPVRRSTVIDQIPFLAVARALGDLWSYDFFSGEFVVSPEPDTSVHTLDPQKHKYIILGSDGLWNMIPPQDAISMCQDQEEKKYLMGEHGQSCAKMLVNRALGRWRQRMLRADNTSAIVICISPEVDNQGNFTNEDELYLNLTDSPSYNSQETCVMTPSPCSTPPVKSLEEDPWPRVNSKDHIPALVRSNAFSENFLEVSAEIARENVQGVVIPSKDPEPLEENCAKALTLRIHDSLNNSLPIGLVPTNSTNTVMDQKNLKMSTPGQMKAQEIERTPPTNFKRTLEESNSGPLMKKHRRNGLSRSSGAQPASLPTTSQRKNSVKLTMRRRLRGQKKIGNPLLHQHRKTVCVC

For the molecule `Cn1cc(C2=C(c3cn(C4CCN(Cc5ccccn5)CC4)c4ccccc34)C(=O)NC2=O)c2ccccc21`, the Potency entry in [1], in [2], in test [3] and in test [5] was “inactive” throughout. The call in test [4] was inactive.
For the molecule `CCCN1CCC[C@@H]2Cc3nc(N)ncc3C[C@H]21`, the Potency result in test [6], in test [1] and in [3] was “inactive” in each case. Also, the result in test [7], in test [4], in test [8] and in test [9] was inactive.
As to `CCCN1CCC[C@@H]2Cc3[nH]ncc3C[C@H]21`, the Potency entry in test [6], in test [1] and in test [3] was “inactive” in each case. In addition, the outcome in [7], in [4], in test [8] and in test [9] was inactive.
On to `CC[C@@H](CO)NC(=O)[C@@H]1C=C2c3cccc4c3c(cn4C)C[C@H]2N(C)C1`, for which the Potency entry in [6], in test [1], in test [3] and in [5] was “inactive” each time. For the same molecule, the molecule was classed as inactive in test [7], in [4], in test [8] and in test [9].
For the molecule `Cc1cccc(C)c1NC(=O)CN1CCCC1=O`, the Potency entry in test [6], in [1], in [2] and in test [3] was “inactive” in each case. Further, the molecule was classed as inactive in [7], in test [4], in test [8] and in test [9].
Consider `Cc1ncc(CNC(=O)N(CCCl)N=O)c(N)n1`, for which the Potency entry in [6], in test [1], in [3] and in [5] was “inactive” in each case. In addition, the outcome in test [7], in [4], in test [8] and in test [9] was inactive.
Turning to `NCC(O)c1ccc(O)cc1` (centres undefined), the molecule was classed as inactive in [10], in test [7], in test [4], in test [8] and in test [9]. The Potency entry in test [6], in test [1], in test [3] and in test [5] was “inactive” each time.
For the molecule `CC(=O)[C@H]1CC[C@H]2[C@@H]3CC[C@H]4C[C@H](O)CC[C@]4(C)[C@H]3C(=O)C[C@]12C`, the Potency result in [6], in test [1] and in [3] was “inactive” throughout. Also, the call in [7], in [4], in test [8] and in [9] was inactive.
As to `CC[C@@H](CO)NC(=O)[C@@H]1C=C2c3cccc4[nH]cc(c34)C[C@H]2N(C)C1`, the Potency result in test [6], in [1], in [3] and in test [5] was “inactive” each time. The call in test [7], in test [4], in test [8] and in test [9] was inactive.
For `COC[C@@H](NC(C)=O)C(=O)NCc1ccccc1`, the Potency entry in test [1], in test [2] and in test [3] was “inactive” each time. Moreover, the molecule was called inactive in test [4].
On to `O=c1[nH]c2ccccc2n1CCCN1CCC(n2c(=O)[nH]c3cc(Cl)ccc32)CC1`, for which the Potency entry in test [1], in test [2] and in test [3] was “inactive” in each case. Moreover, the outcome in [7], in test [4], in [8] and in test [9] was inactive.
Consider `O=P1(NCCCl)OCCCN1CCCl` (centres undefined), for which the Potency result in test [1], in [2], in test [3] and in test [5] was “inactive” throughout. Further, the result in [4] was inactive.
In the case of `C[C@]12CCC(=O)C(O)=C1CC[C@@H]1[C@@H]2CC[C@]2(C)C(=O)CC[C@@H]12`, the Potency entry in test [1], in test [2] and in test [3] was “inactive” throughout. The outcome in [4], in [8] and in [9] was inactive.
Take `O=C1NCN(c2ccccc2)C12CCN(CC1COc3ccccc3O1)CC2` (centres undefined): the Potency entry in test [6], in test [1] and in test [3] was “inactive” in each case. In addition, the outcome in [7], in test [4], in test [8] and in [9] was inactive.
As to `CN(C)[C@@H]1C(=O)C(C(N)=O)=C(O)[C@@]2(O)C(=O)C3=C(O)c4c(O)cccc4[C@@](C)(O)[C@H]3C[C@@H]12`, the Potency entry in test [2] was “inactive”.
Take `CCCC(C)(COC(N)=O)COC(=O)NC(C)C` (centres undefined): the call in test [8] and in [9] was inactive.
In the case of `COC1(CS(=O)c2ccccc2)CCN(CCc2c[nH]c3ccc(F)cc23)CC1` (centres undefined), the Potency entry in test [2] is “inactive”.
For `O=C1CC[C@@]2(O)[C@H]3Cc4ccc(O)c5c4[C@@]2(CCN3CC2CC2)[C@H]1O5`, the Potency result in test [3] and in test [5] was “inactive” each time. Also, the molecule was classed as inactive in test [4].
As to `Oc1cccc2cccnc12`, the Potency entry in test [1], in [3] and in [5] was “inactive” throughout. The outcome in test [4] was inactive.
With `Nc1cccc2c1CN(C1CCC(=O)NC1=O)C2=O` (centres undefined), in [5], the Potency result was “inactive”.
For the molecule `C[C@]12C/C(=C/O)C(=O)C[C@@H]1CC[C@@H]1[C@@H]2CC[C@@]2(C)[C@H]1CC[C@]2(C)O`, the Potency entry in [3] was “inactive”. In addition, the result in [4] was inactive.
Turning to `CC[N+](C)(C)c1cccc(O)c1`, the Potency result in [5] is “inactive”.
For `Fc1ccc(C(OCCN2CCN(CCCc3ccccc3)CC2)c2ccc(F)cc2)cc1`, the result in [7], in test [4], in test [8] and in test [9] was inactive. In [3], the Potency entry is “inactive”.
For `O=C(O)C(=O)c1cn(Cc2ccccc2)c2ccc(-c3ccc(OC(F)(F)F)cc3)cc12`, the Potency entry in test [2] is “inactive”.
Take `Cc1cc(SCc2sc(-c3ccc(C(F)(F)F)c(F)c3)nc2C)ccc1OCC(=O)O`: the Potency result in test [2] was “inactive”.
In the case of `CCN(CC)C(=O)N[C@@H]1C=C2c3cccc4[nH]cc(c34)C[C@@H]2N(C)C1`, the Potency result in test [1], in test [3] and in test [5] was “inactive” throughout. Also, the molecule was called inactive in [4].
For `COc1ccc(Cl)cc1C(=O)NCCc1ccc(S(=O)(=O)NC(=O)NC2CCCCC2)cc1`, the Potency entry in test [5] is “inactive”.
Turning to `Clc1ccc(COC(Cn2ccnc2)c2ccc(Cl)cc2Cl)cc1` (centres undefined), the Potency result in test [3] was “inactive”. For the same molecule, in [4], the outcome was inactive.
For the molecule `COC[C@H]1OC(=O)c2coc3c2[C@@]1(C)C1=C(C3=O)C2CCC(=O)[C@@]2(C)C[C@H]1OC(C)=O` (some centres undefined), the result in test [7], in test [8] and in test [9] was inactive.
For the molecule `CC(C)(C)NCC(O)c1cc(Cl)c(N)c(Cl)c1` (centres undefined), the Potency result in test [1], in [3] and in test [5] was “inactive” each time. In test [4], the call was inactive.
In the case of `CC(C)NCC(O)c1ccccc1Cl` (centres undefined), the Potency entry in test [1], in [3] and in [5] was “inactive” each time. For the same molecule, the result in test [4] was inactive.
`C=CCN1CC[C@]23c4c5ccc(O)c4O[C@H]2C(=O)CC[C@@]3(O)[C@H]1C5`: the Potency entry in test [1], in test [3] and in test [5] was “inactive” throughout. The result in [4] was inactive.
On to `COc1ccc(Cc2nccc3cc(OC)c(OC)cc23)cc1OC`, for which the Potency result in test [1] and in [3] was “inactive” in each case. In test [4], the molecule was called inactive. The Potency in test [5] was 14.1 µM (active).
Turning to `CCCN[C@H]1CCc2nc(N)sc2C1`, the Potency result in test [5] was “inactive”.
On the same count and under the same terms, under `Cc1c(O)cccc1C(=O)N[C@@H](CSc1ccccc1)[C@H](O)CN1C[C@H]2CCCC[C@H]2C[C@H]1C(=O)NC(C)(C)C` stands “inactive”.
As to `NC(=O)OCC(COC(N)=O)c1ccccc1`, the Potency entry in test [5] was “inactive”.
Take `CN1CCC[C@@H]1CCO[C@](C)(c1ccccc1)c1ccc(Cl)cc1`: in [5], the Potency was 10 µM (active).
For the molecule `CN(C)CCc1ccc(O)cc1`, the Potency result in test [1] was “inactive”. The result in [4] was inactive.
Turning to `O=c1[nH]c2ccccc2n1C1CCN(CCCC(c2ccc(F)cc2)c2ccc(F)cc2)CC1`, the molecule was called inactive in test [7], in test [4], in [8] and in [9]. In addition, the Potency entry in [3] is “inactive”. Moreover, the Potency in [5] was 11.2 µM (active).
Consider `CC(=O)Oc1cc2c(s1)CCN(C(C(=O)C1CC1)c1ccccc1F)C2` (centres undefined), for which, in test [5], the Potency result is “inactive”.
Regarding `CCC(=O)C(CC(C)N(C)C)(c1ccccc1)c1ccccc1` (centres undefined), the Potency result in [3] was “inactive”. In addition, the molecule was classed as inactive in [4].
On to `CC(C)(C)C(=O)OCOP(=O)(COCCn1cnc2c(N)ncnc21)OCOC(=O)C(C)(C)C`, for which the Potency result in test [5] is “inactive”.
Turning to `FC(F)(F)c1cccc(C2=CCN(CCc3ccc4ccccc4c3)CC2)c1`, the Potency entry in test [1], in test [3] and in test [5] was “inactive” in each case. The call in test [4] was inactive.

The values are drawn from PubChem BioAssay (NCATS).
